Records with an inconclusive call do not appear. Activity calls are given as the source filed them.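 The calls were made as follows, unless noted: active = inhibition over a set limit, the all-compound mean plus 3 SD, in both replicate runs; inconclusive = over that limit in just one replicate run; inactive = at or under that limit in both runs.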
Key:
[1] = HUVEC growth inhibition – cell-based, human, primary screen (AID 575;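 active = viability at or below 30% in both replicate assays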;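 also: 100% = median of untreated cell wells with 0.1% DMSO on each plate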); conditions: HUVEC proliferation, CellTiter-Glo luminescence, 72 h; at 10 µM; stronger effect = lower value
[2] = growth inhibitors of H69AR lung tumor, primary screen, human, duplicate replicates (AID 580;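 active = viability at or under a set limit in both replicates, limit being median viability minus 3 SD, cut at about 48% in these data, passing the limit was not always enough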;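 also: 100% = mean luminescence of untreated wells and 0% = no signal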); conditions: H69AR lung tumor cells viability, ATP luminescence, 72 h; at 10 µM; stronger effect = lower value
[3] = reversal of MRP1-mediated doxorubicin resistance, pilot screen, H69AR cells, doxorubicin co-treatment (AID 601;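 active = viability loss from added drug above about 55%, and viability with drug at most 40%, in both replicates, limit read from the data, passing the limit was not always enough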); conditions: CellTiter-Glo, 72 h, at 10 µM; for differential viability (reversal): stronger effect = higher value
[4] = 384-well plate pilot, post-Golgi transport modulator project, inhibition of yeast transport mutant growth (AID 636; in the data active = inhibition above about 31%); conditions: absorbance 615 nm, about 18 h, stronger effect = higher value
[5] = growth suppression of yeast trafficking mutant, preliminary HTS, modulators of trafficking downstream of Golgi apparatus project, 1536-format plate, OD 615 nm (AID 637; in the data active = inhibition above about 30%); conditions: yeast transport mutant growth, absorbance 615 nm, 18 h; stronger effect = higher value
[6] = OD615 S. cerevisiae growth inhibition, permissive medium, pilot counter-assay, permissive growth control for S. cerevisiae lifespan shortening project (AID 705;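 active = growth inhibition above 25% in both replicates, a cutoff set 3 SD above the mean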); conditions: OD615, 24 h, at 10 µM, stronger effect = higher value
[7] = Restrictive medium S. cerevisiae growth inhibition, OD615, pilot screen of yeast lifespan reduction project, restrictive growth control (AID 706;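 active = growth inhibition above a set limit, 3 SD over mean compound inhibition, in both replicates, cut at about 43% in these data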;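 also: modified DeaD lifespan yeast strain shifted to restrictive glucose medium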); conditions: OD615, 48 h, at 10 µM, stronger effect = higher value
[8] = viability gain of MRP-1-high H69AR cells under doxorubicin, pilot screen, MRP-1 activator project, CellTiter-Glo, duplicate (AID 807;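 active = viability increase at or above a cutoff of the median across tested compounds plus 3 SD, cut at about 8.5% in these data, passing the limit was not always enough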;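 also: compound pretreatment 18-22 h then 72 h combined with doxorubicin; 0% = doxorubicin alone and 100% = vehicle without doxorubicin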); conditions: H69AR viability with doxorubicin, CellTiter-Glo luminescence; at 10 µM; stronger effect = higher value
[9] = growth suppression of beta-catenin knockout HCT116, pilot screen, human colon tumor cells (AID 823;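 active = cell viability at or below a set limit in both duplicate runs, the limit being the all-compound median minus 4 SD, cut at about 23% in these data, passing the limit was not always enough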;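 also: 0% = wells killed by 20 µM Hyamine and 100% = untreated DMSO cell wells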); conditions: CellTiter-Glo, 60 h, at 10 µM, stronger effect = lower value
[10] = growth suppression of PTEN-deleted HCT116, pilot screen, cell-based, HCT116 clonal line, CellTiter-Glo (AID 824;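 active = viability at or below 27.92% in each of two runs, the all-compound median minus 4 SD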;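 also: 0% = 20 µM Hyamine control and 100% = vehicle cell control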); conditions: 60 h, at 10 µM, stronger effect = lower value
[11] = inhibitors of the yeast RAM network, pilot screen, dse1pr::URA3 reporter, 5-FOA selection (AID 869);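 also: 0% = DMSO wells with no growth and 100% = 10 µM 1-NA-PP1 with full growth; RAM network block rescues cells from 5-FOA so hits raise OD615 growth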; conditions: S. cerevisiae dse1pr::URA3 5-FOA growth, OD615, 2 d; at 10 µM; stronger effect = higher value; strain carries analog-sensitive mutant Cbk1 kinase
[12] = RAM signaling pathway blockade in yeast – S. cerevisiae, Pdr1DBD-CYC8 efflux-inhibited sensitized strain, primary screen (AID 1298;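 active = RAM network inhibition above 8.4% in each of two replicates, 3 SD over the compound average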;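 also: 0% = DMSO untreated cells without growth and 100% = 10 µM 1-NA-PP1 full growth; higher means more yeast growth rescued from 5-FOA killing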); conditions: S. cerevisiae cbk1-as DSE1-URA3 strain, 5-FOA growth OD615, 2 d; at 50 µM; stronger effect = higher value
[13] = H69AR cells + 2 uM doxorubicin, measured here: viability with 2 uM doxorubicin, stronger effect = lower value
[14] = H69AR cells, compound alone cytotoxicity

CCn1c(CCNC(=O)c2ccc(OC)c(OC)c2)nc2ccccc21
76.6%: viability [3, 13]
83.2%: viability [3, 14]
inactive: viability [1] 103% | viability [2] 83.2% | differential viability (reversal) ([3]; H69AR cells + 2 uM doxorubicin) 6.54% | inhibition [4] -5.92% | inhibition [5] -2.22% | growth inhibition [6] -10.8% | growth inhibition [7] -11.1% | viability increase [8] -2.22% | viability [9] 102% | viability [10] 99.2% | inhibition [11] 1.87% | RAM network inhibition [12] 4.36%

CC(C)=CC(=O)OCC(=O)NC(=O)NC(C)(C)C
97%: viability [3, 14]
101%: viability [3, 13]
inactive: viability [1] 103% | viability [2] 97% | differential viability (reversal) ([3]; H69AR cells + 2 uM doxorubicin) -3.87% | inhibition [4] 0.52% | inhibition [5] -3.97% | growth inhibition [6] 1.02% | growth inhibition [7] 3.65% | viability increase [8] -3.01% | viability [9] 104% | inhibition [11] 2.76% | RAM network inhibition [12] 2.91%

c1ccc2c(c1)ccc1nnc(-c3ccc4c(c3)OCO4)n12
96%: viability [3, 14]
inactive: viability [1] 98.7% | viability [2] 96% | differential viability (reversal) ([3]; H69AR cells + 2 uM doxorubicin) 4.88% | inhibition [4] -1.82% | inhibition [5] 3.33% | growth inhibition [6] -7.74% | growth inhibition [7] 2.03% | viability increase [8] -5.23% | viability [9] 93.7% | viability [10] 90.9% | inhibition [11] 1.31% | RAM network inhibition [12] 1.81%
91.1%: viability [3, 13]

Cc1ccc(-c2cc(C(F)F)nc(N3CCC(C)CC3)n2)cc1
91.1%: viability [3, 14]
89.7%: viability [3, 13]
inactive: viability [1] 85.7% | viability [2] 91.1% | differential viability (reversal) ([3]; H69AR cells + 2 uM doxorubicin) 1.39% | inhibition [4] -4.47% | inhibition [5] 1.75% | growth inhibition [6] 3.35% | growth inhibition [7] 6.11% | viability increase [8] 1.95% | viability [9] 100% | viability [10] 101% | inhibition [11] 2.67% | RAM network inhibition [12] 6.64%

Cc1ccc(C)c(N2C(=O)CN=C2Nc2ccccc2Cl)c1
inactive: viability [1] 80.1% | viability [2] 100% | differential viability (reversal) ([3]; H69AR cells + 2 uM doxorubicin) 21.3% | inhibition [4] -1.95% | inhibition [5] 2.54% | growth inhibition [6] -7.25% | growth inhibition [7] -0.67% | viability increase [8] -0.31% | viability [9] 91.5% | viability [10] 94.4% | inhibition [11] 0.715% | RAM network inhibition [12] -0.52%
78.6%: viability [3, 13]
100%: viability [3, 14]

CCCCNC(=O)Nc1ccnn1C1CCCCC1
100%: viability [3, 14]
inactive: viability [1] 96.5% | viability [2] 100% | differential viability (reversal) ([3]; H69AR cells + 2 uM doxorubicin) 13% | inhibition [4] -3.64% | inhibition [5] 7.14% | growth inhibition [6] -5.58% | growth inhibition [7] -15% | viability increase [8] -1.77% | viability [9] 97.9% | viability [10] 90.7% | inhibition [11] -0.255% | RAM network inhibition [12] -2.79%
87.2%: viability [3, 13]

COc1cccc(N2CCN(c3c4c(nc5ncnn35)CCC4)CC2)c1
inactive: viability [1] 68.7% | viability [2] 86.9% | differential viability (reversal) ([3]; H69AR cells + 2 uM doxorubicin) 10.4% | inhibition [4] -4.55% | inhibition [5] 8.73% | growth inhibition [6] -0.38% | growth inhibition [7] 16.8% | viability increase [8] -1.17% | viability [9] 77.5% | viability [10] 92.9% | inhibition [11] 0.465% | RAM network inhibition [12] 4.78%
86.9%: viability [3, 14]
76.5%: viability [3, 13]

COc1cccc2cc(C(=O)Nc3cccnc3N3CCOCC3)c(=O)oc12
inactive: viability [1] 101% | viability [2] 94.3% | differential viability (reversal) ([3]; H69AR cells + 2 uM doxorubicin) 10.1% | inhibition [4] -4.03% | inhibition [5] 3.65% | growth inhibition [6] -8.22% | growth inhibition [7] -21.8% | viability increase [8] -3.74% | viability [9] 101% | viability [10] 98.8% | inhibition [11] 3.31% | RAM network inhibition [12] 1.45%
94.3%: viability [3, 14]
84.2%: viability [3, 13]

COC(=O)c1cccc(NC(=O)C2COc3ccccc3O2)c1C (centres undefined)
inactive: viability [1] 116% | viability [2] 100% | differential viability (reversal) ([3]; H69AR cells + 2 uM doxorubicin) 8.78% | inhibition [4] -1.71% | inhibition [5] -6.98% | growth inhibition [6] -14.9% | growth inhibition [7] -21.5% | viability increase [8] 0.68% | viability [9] 106% | viability [10] 99% | inhibition [11] -0.07% | RAM network inhibition [12] 3.78%
91.4%: viability [3, 13]
100%: viability [3, 14]

COc1ccc(C)cc1NC(=O)CNC(=O)Cn1ccc2ccccc2c1=O
inactive: viability [1] 112% | viability [2] 92.8% | differential viability (reversal) ([3]; H69AR cells + 2 uM doxorubicin) 6.84% | inhibition [4] -1.18% | inhibition [5] 1.59% | growth inhibition [6] -17.2% | growth inhibition [7] -3.23% | viability increase [8] -2.41% | viability [9] 89% | viability [10] 90.3% | inhibition [11] 1.96% | RAM network inhibition [12] 5.68%
85.9%: viability [3, 13]
92.8%: viability [3, 14]
